{"source": "ChEMBL document CHEMBL3988442", "about": "“University of Dundee, Small-Polar-MMV Screening Library” (2021)", "note": "In all, about 38,000 compounds went through this assay and about 1,200 (3.2%) showed an effect of 50% or more. The median lay at about -58%. The sample holds strong results, similar compounds and a random draw of the others, so the mix is not that of the screen."}
{"tested_on": "Plasmodium falciparum", "test": "Calibr Malaria Delayed Death Assay SOP", "format": "functional, organism-based", "design": "scale not given: in the data most compounds retested in dose-response had high values", "conditions": "concentration 4.99e-06 (unit not given; other assays of the set use mol/L)", "units": {"Percent Effect": "%"}}
{"smiles": "COc1ccc(NC(=O)Cn2nc(C)ccc2=O)cc1OC", "Percent Effect": -36.97}
{"smiles": "Cc1ccc(C2(CN(C)Cc3c(C)nn(C)c3C)CCNCC2)nc1", "Percent Effect": 16.34}
{"smiles": "O=C(Nc1c(N2CCCC2)cccc1N1CCCC1)c1ccccn1", "Percent Effect": -13.71}
{"smiles": "CN1CCN(c2ccc(NC(=O)c3cccs3)c(C(F)(F)F)c2)CC1", "Percent Effect": 73.25}
{"smiles": "COCCN(C/C=C/c1ccccc1)Cc1nccs1", "Percent Effect": -11.48}
{"smiles": "Cc1cc(CC(=O)NC2CCCN(c3ccccc3Cl)C2=O)n[nH]1", "note": "(configuration not stated)", "Percent Effect": -141.2}
{"smiles": "O=C1CCN(C(=O)CCc2ccc(Cl)cc2Cl)CCN1", "Percent Effect": -159.9}
{"smiles": "FC1(F)CCNCC12CCN(c1cccnc1)C2.O=C(O)C(F)(F)F.O=C(O)C(F)(F)F", "note": "(configuration not stated)", "Percent Effect": 64.81}
{"smiles": "CC(C)c1nc2c(n1C)CCN(CC(=O)Nc1ccc(Cl)cn1)C2", "Percent Effect": -37.81}
{"smiles": "O=C(NC1CCCC1)C1Cc2nc(-c3ccsc3)sc2N1CC1CC1", "note": "(configuration not stated)", "Percent Effect": -48.35}
{"smiles": "CCc1nc(CN2CCCC(N(C)Cc3cnc(C)cn3)C2)no1", "note": "(configuration not stated)", "Percent Effect": -35.57}
{"smiles": "O=C(NCCC(O)c1ccccc1)c1ccco1", "note": "(configuration not stated)", "Percent Effect": -97.01}
{"smiles": "CCN1CCC(CNc2nccc(C)n2)(N(C)C)CC1", "Percent Effect": -52.36}
{"smiles": "Cc1cccc(N2CCCC3(C2)CN(c2nncs2)CCO3)c1", "note": "(configuration not stated)", "Percent Effect": -92.55}
{"smiles": "CN(C)c1ncc(CNC(=O)Nc2ccc(C(F)(F)F)cc2)n1C", "Percent Effect": 68.14}
{"smiles": "CCN1CCc2nc(N3CCOCC3)nc(NC(C)C)c2C1", "Percent Effect": 12.6}
{"smiles": "CN(C)CCOCc1cncc2c1CCN(C(=O)C1CCOCC1)C2.O=C(O)C(F)(F)F.O=C(O)C(F)(F)F", "Percent Effect": -70.85}
{"smiles": "CNS(=O)(=O)c1cccc(C(C)NCc2ccccc2OC)c1", "note": "(configuration not stated)", "Percent Effect": 86.21}
{"smiles": "COc1cccc(CNCCc2cccc(C(N)=O)c2)c1", "Percent Effect": -12.09}
{"smiles": "CNc1nc(C)c(C(=O)N2C[C@@H](C(=O)O)[C@H](C3CC3)C2)s1", "Percent Effect": -129.8}
{"smiles": "COc1ccc(-c2csc3c2c(N)nc(=O)n3CCN(C)C)cc1", "Percent Effect": -27.97}
{"smiles": "Cn1cc(C2CCCN2C(=O)CCCOc2ccc(F)cc2)cn1", "note": "(configuration not stated)", "Percent Effect": -105.8}
{"smiles": "Cc1cccc(OC(C)C(=O)NCC2(N(C)C)CCCC2)c1", "note": "(configuration not stated)", "Percent Effect": 80.49}
{"smiles": "CN(Cc1ccco1)[C@@H]1CN(Cc2cccnc2)[C@@H]2CCCO[C@H]12.O=C(O)C(F)(F)F.O=C(O)C(F)(F)F.O=C(O)C(F)(F)F", "Percent Effect": -47.89}
{"smiles": "COc1cccc(CN2CCCCCC2c2cccs2)c1OC", "note": "(configuration not stated)", "Percent Effect": -76.96}
{"smiles": "Cc1nnc(SC2CCc3ccccc3NC2=O)o1", "note": "(configuration not stated)", "Percent Effect": -88.91}
{"smiles": "Cc1ccc(C)c(CSc2nnc([C@@H](N)C(C)C)o2)c1.Cl", "Percent Effect": -98.07}
{"smiles": "Cc1noc(C)c1-c1n[nH]c2c1CN(S(=O)(=O)c1cccs1)CC2", "Percent Effect": -28.6}
{"smiles": "NC(=O)CN(CC(=O)NCc1cccc(Cl)c1)C1CCCC1", "Percent Effect": -61.22}
{"smiles": "COc1c[nH]c(C(=O)N2CCN(c3ccccc3)CC2)cc1=O", "Percent Effect": -92.19}
{"smiles": "Cc1cnc(CN(C)C2CCN(Cc3nc4c(F)cccc4[nH]3)C2)o1", "note": "(configuration not stated)", "Percent Effect": -76.29}
{"smiles": "Cc1cc(SCC(N)=O)nc(-c2ccc(F)cc2)n1", "Percent Effect": 0.2782}
{"smiles": "Br.Cc1cc(C)c(N(CC(O)CNCc2ccccc2)S(C)(=O)=O)c(C)c1", "note": "(configuration not stated)", "Percent Effect": 69.59}
{"smiles": "Cc1ccc(CN2CC[C@H]3CO[C@H](CN(C)Cc4ccco4)[C@H]3C2)s1.O=C(O)C(F)(F)F.O=C(O)C(F)(F)F", "Percent Effect": 57.63}
{"smiles": "c1cc(CNCCc2cn3ccccc3n2)c2c(c1)OCCCO2", "Percent Effect": -61.04}
{"smiles": "CCN(CC)C(=O)c1c(Cl)cnn1CC", "Percent Effect": -101.8}
{"smiles": "CN(CCc1ccccn1)C(=O)C(O)c1ccc(Br)cc1", "note": "(configuration not stated)", "Percent Effect": -90}
{"smiles": "CC(=O)NCCNC(=O)C(c1ccccc1C)N(C)C", "note": "(configuration not stated)", "Percent Effect": -142.6}
{"smiles": "O=S(=O)(NCC1CCOC1)N1CCc2ccccc2C1", "note": "(configuration not stated)", "Percent Effect": -79.01}
{"smiles": "CCNC(=O)CCN1CCCC1c1cccc2c1OCCO2", "note": "(configuration not stated)", "Percent Effect": 51.42}
{"smiles": "CC(C)(C)n1cc(C2=CCN(CCNC(=O)c3ccccc3)CC2)cn1", "Percent Effect": 15.76}
{"smiles": "CC(C)n1c(=O)c2ccccc2n(CCCN(C)C)c1=O.Cl", "Percent Effect": 57.86}
{"smiles": "COCCN1CCC2(CC1)CC(N1CCOCC1)c1cc(C)ccc12.O=C(O)C(F)(F)F.O=C(O)C(F)(F)F", "note": "(configuration not stated)", "Percent Effect": -78.91}
{"smiles": "CCc1ncc(C(=O)NC(C)(C)C(=O)OC)s1", "Percent Effect": -64.84}
{"smiles": "O=C(O)CCCC(=O)N1CCC(c2noc3cc(F)ccc23)CC1", "Percent Effect": -131.6}
{"smiles": "CC(C)Nc1nc2c(c(N(C)C)n1)CCN(Cc1nccn1C)CC2.O=C(O)C(F)(F)F", "Percent Effect": 53.11}
{"smiles": "Cc1cc2[nH]c(CN3CCCCC3c3cccc(F)c3)cc(=O)n2n1", "note": "(configuration not stated)", "Percent Effect": -66.54}
{"smiles": "CCN(CCO)Cc1ccc(Br)c2cccnc12", "Percent Effect": 54.32}
{"smiles": "CN(C)c1ncc(NC(=O)c2ccccc2C(F)(F)F)cn1", "Percent Effect": -13.75}
{"smiles": "COC(=O)c1ccc2c(-c3ccnc(N[C@@H](C)CO)n3)c[nH]c2c1", "Percent Effect": -32.75}
{"smiles": "CCn1cc(CN2CCN(Cc3cccc(OC)c3)C(=O)C2)cc1C#N", "Percent Effect": 47.6}
{"smiles": "COCC1CC2(CCN(C(C)=O)CC2)CN1Cc1csc(C)n1.O=C(O)C(F)(F)F", "note": "(configuration not stated)", "Percent Effect": -10.79}
{"smiles": "CC(c1ccc(F)cc1F)N1CCN(CCC(=O)O)CC1.Cl", "note": "(configuration not stated)", "Percent Effect": -12.88}
{"smiles": "O=C(NCCN1CCC(c2cccs2)CC1)c1ccccc1C(F)(F)F", "Percent Effect": 31.51}
{"smiles": "CCn1cc(CN2CCN(C(=O)c3cc(C)c(C)s3)CC2)c(C)n1", "Percent Effect": -80.19}
{"smiles": "CCN(CC)S(=O)(=O)c1ccc(CNC(=O)N2CCC(C#N)CC2)cc1", "Percent Effect": -96.87}
{"smiles": "O=C(O)C(F)(F)F.O=C(O)C(F)(F)F.c1cncc(-c2ncnc3c2CCN(Cc2ccsc2)CC3)c1", "Percent Effect": -128.4}
{"smiles": "O=C(O)[C@@H]1CN(C(=O)c2ccc(F)c(F)c2)C[C@H]1c1cccc(F)c1", "Percent Effect": -108.3}
{"smiles": "Cc1cc(N2Cc3cnn(CCO)c3C2)nc(-c2ccccc2O)n1", "Percent Effect": -189}
{"smiles": "Fc1ccc2c(c1)C1(CCNCC1)CC2OCC1CC1", "note": "(configuration not stated)", "Percent Effect": 69.13}
{"smiles": "CC(Nc1nc(-c2ccncc2)nc2c1CCNC2)c1ccccc1", "note": "(configuration not stated)", "Percent Effect": 70.67}
{"smiles": "Cc1ccc(C(CNCc2nccn2C)N2CCOCC2)s1", "note": "(configuration not stated)", "Percent Effect": -32.15}
{"smiles": "O=C(CO)N1CCC2(CC1)CC(=O)N(Cc1cc(F)cc(F)c1)C2", "Percent Effect": -76.75}
{"smiles": "CN(C(=O)Nc1nncs1)C1CCN(c2ccccc2Cl)C1=O", "note": "(configuration not stated)", "Percent Effect": -21.66}
{"smiles": "Cc1cc(F)ccc1S(=O)(=O)NCC(O)c1cccn1C", "note": "(configuration not stated)", "Percent Effect": -27.19}
{"smiles": "CN(C)C(=O)C1(Oc2ccc(Cl)cc2)CCNCC1", "Percent Effect": 48.49}
{"smiles": "CC(=O)Nc1cccc2c1ccn2CC(=O)Nc1n[nH]c(CC(C)C)n1", "Percent Effect": -107.2}
